Compound activity (PubChem BioAssay)
EZH2 inh = EZH2 (human) methyltransferase inhibition; Q15910; PRC2 H3K27 methylation, DELFIA TRF, 1 h; inhibition, % at 12.5 µM; 57,000 tested, 0.35% active; AID 651548;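 active means mean inhibition of replicates at least 50% and every single replicate also reaching 50%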;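 further: dimethyl H3K27 on biotinylated H3 21-44 peptide detected by antibody; plate controls were median neutral control wells for no effect and median positive control wells for full effect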
Starred values were filed as active, the others as inactive. Only a selection was taken, and hits are over-represented in it overall.

Results for CC1(C)CC[C@]2(C(=O)O[C@@H]3O[C@H](CO)[C@@H](O)[C@H](O)[C@H]3O)CC[C@]3(C)C(=CCC4[C@@]5(C)CC[C@H](O[C@@H]6O[C@H](C(=O)O)[C@@H](O)[C@H](O)[C@H]6O)[C@@](C)(CO)C5CC[C@]43C)C2C1 (some centres undefined) ?
EZH2 inh: 3

Results for O=C(N/N=C/c1ccc(-c2cccc(Cl)c2)o1)c1ccccn1 ?
EZH2 inh: 6

Results for CC(C)(C)C(=O)CSc1nnc(-c2ccco2)o1 ?
EZH2 inh: 18

How did Cc1cccc(OCC(=O)Nc2cccc(C(=O)Nc3ccccc3C(=O)O)c2)c1 do in these assays?
EZH2 inh: 42

Results for COC(=O)CN(c1cc(Cl)cc(Cl)c1)S(=O)(=O)c1ccccc1 ?
EZH2 inh: -2

Results for CCOC(=O)Cc1[nH]nc2c1C(C1CC=CCC1)C(C#N)=C(N)O2 (centres undefined) ?
EZH2 inh: 0

What do the screens show for `COc1ccc(OCC(=O)Nc2ccccc2C(=O)Nc2ccccc2)cc1`?
EZH2 inh: -6

How did C=Cc1ccc(O[C@@H]2O[C@H](CO[C@@H]3O[C@@H](C)[C@H](O)[C@@H](O)[C@H]3O)[C@@H](O)[C@H](O)[C@H]2O)cc1 do in these assays?
EZH2 inh: 87*

Results for N#Cc1c(NC(=O)C2CC(c3ccccc3O)=NO2)sc2c1CCCC2 (centres undefined) ?
EZH2 inh: 13

How did O=C(OC1C(c2c(O)cc(O)c(C(=O)c3ccc(O)cc3)c2O)OC(CO)C(O)C1O)c1cc(O)c(O)c(O)c1 (centres undefined) do in these assays?
EZH2 inh: 56*

What do the screens show for `COc1ccc(NC(=O)Cc2c(OC)ccc3cc(Br)ccc23)c(OC)c1`?
EZH2 inh: 8

Results for CCN(CC(=O)Nc1cccc(Cl)c1C)S(=O)(=O)c1ccc(OC)cc1 ?
EZH2 inh: -1

Results for CO[C@@H]1CN(C)C(=O)c2ccc(NS(=O)(=O)c3ccc(C)cc3)cc2OC[C@@H](C)N(C(=O)NC(C)C)C[C@H]1C ?
EZH2 inh: 3

Results for Cn1c(=O)c2ccccc2n(CC(=O)Nc2ccccc2[N+](=O)[O-])c1=O ?
EZH2 inh: -20

How did C/C=C/[C@H](CC(=O)N1Cc2ccccc2C[C@H]1CO)[Si](C)(C)c1ccc(OC)cc1 do in these assays?
EZH2 inh: 57*

What do the screens show for `COc1ccc(/C=N/NC(=O)CCCCCCC(=O)NO)cc1OC`?
EZH2 inh: -16

Results for CC(=O)N(C)c1ccc(OCC(O)Cn2c3ccc(Cl)cc3c3cc(Cl)ccc32)cc1 (centres undefined) ?
EZH2 inh: 4

What do the screens show for `CCC(Sc1nc(C)cc(C)n1)C(=O)Nc1ccc(-c2nc3ccc(C)cc3s2)cc1` (centres undefined)?
EZH2 inh: 1

What do the screens show for `CCOC(=O)c1c(-c2ccc(C)cc2)csc1NC(=O)C1COc2ccccc2O1` (centres undefined)?
EZH2 inh: 4

What do the screens show for `COc1ccc(NC(=O)CSc2n[nH]c(-c3ccncc3)n2)cc1`?
EZH2 inh: 2

How did CC(C)(O)C(O)COc1c2ccoc2cc2oc(=O)ccc12 (centres undefined) do in these assays?
EZH2 inh: 7

How did COc1ccc(/C=N/NC(=O)c2ccccc2O)cc1Br do in these assays?
EZH2 inh: -8

How did O=C(CN(C1CCCCC1)S(=O)(=O)c1ccc(Cl)cc1)Nc1ccccc1F do in these assays?
EZH2 inh: -1

Results for Cc1cc(CSc2cc(C)c(Cl)cc2C)no1 ?
EZH2 inh: 56*

What do the screens show for `Cc1cc(-c2ccccc2)nc(SCC(=O)Nc2sc3c(c2C#N)CCCC3)n1`?
EZH2 inh: -2

Results for Cc1cc(-c2ccccc2)nc(SCC(=O)Nc2ccccc2C#N)n1 ?
EZH2 inh: 5

What do the screens show for `O=[N+]([O-])c1cccc(S(=O)(=O)NCCOc2ccccc2-c2ccccc2)c1`?
EZH2 inh: 53*

How did CO[C@@H]1CN(C)C(=O)c2ccc(NS(=O)(=O)c3cccc(F)c3)cc2OC[C@@H](C)N(Cc2cc(F)ccc2F)C[C@H]1C do in these assays?
EZH2 inh: 38

What do the screens show for `COc1ccc2c(c1)c(CC(=O)O)c(C)n2C(=O)c1ccc(Cl)cc1`?
EZH2 inh: 7
